# Screening results deposited in PubChem BioAssay by National Center for Advancing Translational Sciences (NCATS).
# GLP1R inv ag = qHTS of GLP-1 Receptor Inverse Agonists (Inhibition Mode); 410,000 compounds, 1.6% hits; HEK293 GLP-1R CRE-luciferase, luminescence, 24 h; GLP-1R form is constitutively active; Glucagon-like peptide 1 receptor (Homo sapiens), P43220; Potency, µM (series often up to 38.3 µM), inactives show at the top dose activity change, negative = inhibition, usual class: inhibitors; further: on the % scale 0 is the no-effect control and ±100 the full control effect; nearly all actives have a fitted effect of over 55% in size
# Target sequence (P43220 whole entry, looked up): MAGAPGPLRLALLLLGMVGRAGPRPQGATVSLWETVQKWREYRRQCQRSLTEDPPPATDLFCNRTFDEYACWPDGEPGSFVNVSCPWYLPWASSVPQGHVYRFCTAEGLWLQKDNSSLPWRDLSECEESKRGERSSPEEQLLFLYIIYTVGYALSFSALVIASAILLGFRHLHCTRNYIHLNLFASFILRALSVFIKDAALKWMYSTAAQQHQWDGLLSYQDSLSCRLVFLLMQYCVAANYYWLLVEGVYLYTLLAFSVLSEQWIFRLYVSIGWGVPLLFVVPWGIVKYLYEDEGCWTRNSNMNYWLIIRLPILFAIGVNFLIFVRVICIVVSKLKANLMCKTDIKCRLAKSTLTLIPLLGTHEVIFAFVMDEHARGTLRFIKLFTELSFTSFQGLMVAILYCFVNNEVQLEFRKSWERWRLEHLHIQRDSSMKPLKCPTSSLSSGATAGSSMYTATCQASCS
#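 Luminescence readout: a drop in cAMP-driven luciferase signal flags inverse agonism at a constitutively active GLP-1R stably expressed in HEK293. Compound exposure lasted 24 hr at 37 deg C, 5% CO2.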
# GLP-1R agonist = qHTS of GLP-1 Receptor Agonists | Glucagon-like peptide 1 receptor (Homo sapiens), P43220 | HEK293 GLP-1R CRE-luciferase, luminescence, 4-6 h; cells express a hypersensitive GLP-1R form | Potency, µM (doses to about 45.6 µM), for the others: at the top dose activation, most hits filed as activators | 380,000 compounds, 0.007% hits; further: % of control where 0% means no effect
# PTHR1 agonist = qHTS for PTHR1 Agonists: Primary Screen | Parathyroid hormone/parathyroid hormone-related peptide receptor (Homo sapiens), Q03431 | HEK293 GP2 PTHR1 cells, GloSensor cAMP luminescence, 1 h | Potency, µM (highest dose often 115 µM), for the others: top-dose activation, actives largely listed as activators | 410,000 compounds, 0.075% hits | AID 743266, 2014; further: nearly all actives have a fitted effect of over 55% in size
#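 HEK-293-derived GP2 cells expressing PTHR1 and a GloSensor cAMP reporter, 3,000/well, plated overnight, given luciferin plus IBMX (each 0.5 mM as added) for 1 h at 37 °C, then compound for 1 h at 37 °C. Luminescence was read after 15 min at room temperature.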
# GLP1R cytotox = qHTS of GLP-1 Receptor Inverse Agonists: Cytotox Screen; HEK293 cAMP-luciferase reporter cells, luminescence, 24 h; Potency, µM (series often up to 38.3 µM), for inactives: top-dose activity change, negative = inhibition, actives largely listed as inhibitors; 410,000 compounds, 0.13% hits;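 further: loss of luciferase light is scored as toxicity; on the % scale 0 is the no-effect control and ±100 the full control effect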
#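 Here, cytotoxicity is scored as loss of luminescence. The MLSMR collection was tested on cells seeded in medium containing 10% Nu serum, with a 24 hr compound exposure preceded by 12 hours of culture.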
# An asterisk follows results filed as active; i = inactive; ? = inconclusive; / = not tested or not shown; [ ] = another dose, or the depositor's remark. The list is not random: actives were taken first. Their share in the collection is about 1.7%. The call rests on the fitted dose curve; in most records, active means well fitted curve in the direction sought with a large enough effect; inconclusive means small, poorly fitted or top-dose-only effect, or another doubt; inactive means no such curve, though single readings can be large; an effect the other way counts as inactive or inconclusive. Potency means the concentration at half of the fitted maximal effect.
SMILES,GLP1R inv ag,GLP-1R agonist,PTHR1 agonist,GLP1R cytotox
CCc1ccc(NC(=O)CC2C(=O)N(c3ccc(F)cc3)C(=O)N2Cc2ccc(F)cc2)cc1 (stereo unspecified),?,/,i,0.2%
CCCCNC(=O)CSc1nc2ccccc2nc1Cc1ccccc1,?,0.0%,-95.0%,2.1%
CCSc1nnc(NC(=O)c2ccc3ccccc3n2)s1,5.01µM*,-19.4%,-17.3%[57.5 µM],?
CCCc1nc2ccccc2c(C(=O)OCC(=O)N2CCc3ccccc32)c1CC,2.82µM*,-4.1%,-3.4%,4.1%
Cc1ccc2oc(=O)c3cnn(CC(=O)N4CCN(c5cc(Cl)ccc5C)CC4)c3c2c1,1.5%,/,-2.9%,1.7%
CC(C)NC(=O)c1ccc(CSc2nc3ccncc3n2Cc2cccc(F)c2)cc1,-15.5%,/,i,-2.7%
O=C(NCc1ccc2c(c1)OCO2)c1ccc(CSCc2ccccc2Cl)o1,10µM*,3.5%,-13.8%,2.4%
Cc1ccc(-n2c(-c3ccccc3)n[nH]c2=S)c(C)c1,?,-5.9%,12.8%,10µM*
O=C(CCNC(=O)c1ccccc1Cl)Nc1nc(-c2ccc(F)cc2)cs1,-15.4%,-7.1%,-40.1%,-5.3%
O=C(Nc1ccc(F)cc1)C1CCCN(c2ncnc3c2nc2n3CCCCC2)C1 (stereo unspecified),?,/,-23.3%,0.5%
C=C(C)CNC(=S)N/N=C/c1ccco1,4.47µM*,8.4%,-8.1%,?
O=C1Nc2ccc([N+](=O)[O-])cc2OC1CCN1CCN(c2ccccc2)CC1 (stereo unspecified),11.2µM*,-0.2%,-50.9%,-22.2%
COc1ccc(C2c3c(n(C)c4ccccc34)C(=O)N2CC(=O)Nc2ccccc2Cl)cc1 (stereo unspecified),?,/,21.9%,13.3%
CC1(C(=O)Nc2cccc(C(F)(F)F)c2)Cc2c(-c3cccc(C(F)(F)F)c3)ccnc2O1 (stereo unspecified),?,-2.3%,1.1%,-16.8%
O=C1c2cccc(NCCCNCCO)c2C(=O)c2cccc(NCCCNCCO)c21,?,-14.5%,-12.3%,7.94µM*
Cc1ccc(OCc2cc(C(=O)N(C)C3CCCc4ccccc43)no2)cc1C (stereo unspecified),11.2µM*,7.2%,-30.9%,5.0%
COc1ccc(OC)c(CNC(=O)C(C)n2c(C)c3cnn(-c4ccccc4)c(=O)c3c2C)c1 (stereo unspecified),2.2%,/,i,-1.6%
COc1cc(-c2nc(-c3ccc4c(c3)-c3ccccc3S4(=O)=O)c(-c3ccccc3)[nH]2)cc(OC)c1OC,1.58µM*,-1.9%,-8.1%[57.5 µM],141.8%
O=C(CCC1CCCC1)N1CCc2c([nH]c3ccccc23)C1c1ccc(F)cc1 (stereo unspecified),?,/,-4.4%,-0.8%
Cc1ccc2oc(=O)c3cc(C(=O)N(Cc4ccccc4)C(C)C)sc3c2c1,3.5%,0.6%,-30.5%,-10.5%
COc1cc(NC(=O)NCCN2CCN(c3ccc(Cl)cc3)CC2)ccc1C,?,-0.2%,-4.3%,-7.8%
CCOCC(O)CNc1ccccc1 (stereo unspecified),0.2%,10.0%,-14.5%,1.1%
COc1ccccc1-c1nnc(C2CCN(C(=O)c3cccc(Cl)c3)CC2)o1,-2.0%,/,-4.2%,1.4%
COc1ccc(-c2noc(-c3ccc(NCc4ccco4)c([N+](=O)[O-])c3)n2)cc1,12.5%,/,i,6.5%
CC(C)N(C(=O)CSc1nc2ccccc2n1Cc1ccccc1)C(C)C,?,7.7%,i,-5.5%
SMILES,GLP1R inv ag,GLP-1R agonist,PTHR1 agonist,GLP1R cytotox
Cc1ccc(S(=O)(=O)/N=C2\C=C(Nc3cccc(C(=O)O)c3)C(=O)c3ccccc32)cc1,15.2%,-1.4%,-42.4%,?
COc1cccc(N2CCN(C(=O)C3CCCN(c4ncnc5c4nc4n5CCCCC4)C3)CC2)c1 (stereo unspecified),4.47µM*,10.0%,i,?
C#CC(=O)N(c1ccc(OC)c(OC)c1)C(C(=O)NC1CCCC1)c1cccs1 (stereo unspecified),?,-34.9%,-42.7%,?
Cc1ccc(-n2cnc3cc(C(=O)NCc4ccccc4Cl)ccc32)c(C)c1,?,/,-27.1%,2.2%
COc1cc(CNCCc2c[nH]c3ccccc23)ccc1OCc1ccccc1F,7.94µM*,-16.4%,-18.7%,7.1%
Cc1ccc(C)c(NC(=S)NC(NC(=O)Cc2cccc3ccccc23)C(Cl)(Cl)Cl)c1 (stereo unspecified),?,-36.4%,22.8%,6.31µM*
O=C(O)CCC(=O)N1CCc2cc(S(=O)(=O)NCc3ccc(F)cc3)ccc21,6.1%,/,-12.9%,12.6%
CC1(C)CC2CC(C)(CN2S(=O)(=O)c2ccc(C(=O)Nc3ccc(S(=O)(=O)N4CCOCC4)cc3)cc2)C1 (stereo unspecified),11.2µM*,0.6%,-35.5%,10.9%
S=C1NC[C@H](CC2CCCCC2)N1CCc1cccc2ccccc12,7.94µM*,-4.5%,i,-10.2%
CCCn1c(=N)n(CC(=O)c2ccc(Cl)cc2)c2ccccc21,7.94µM*,13.0%,i,-27.2%
COc1cc(C(C(=O)NC2CCCC2)N(Cc2ccco2)C(=O)c2snc(C(N)=O)c2N)cc(OC)c1OC (stereo unspecified),-7.3%,2.2%,-10.2%,0.6%
O=C1C2C(c3ccccc3)CC=CC2[C@H](c2cccc([N+](=O)[O-])c2)N1Cc1ccccc1 (stereo partly specified),10µM*,-4.8%,-50.3%,2.6%
CCc1cccc(CC)c1N(COC)C(=O)Cn1c(C)nc2ccccc21,2.24µM*,/,-26.7%,7.2%
Cc1c(C(=O)N2c3ccccc3Sc3ccccc32)cccc1[N+](=O)[O-],1.78µM*,2.4%,i,?
CC(C1CC2CCC1C2)n1c(-c2cccs2)n[nH]c1=S (stereo unspecified),5.01µM*,12.7%,-4.2%,-0.5%
Cc1cc(C)c2cc(CN(CCO)C(=O)Nc3ccc(F)cc3)c(=O)[nH]c2c1,-2.2%,7.0%,-42.9%[57.5 µM],9.0%
NC(=S)NNc1cccc(Cl)c1,0.7%,1.0%,i,-6.4%
CC1CCN(S(=O)(=O)c2cc(C(=O)NCc3ccc(F)cc3)n(C)c2)CC1,-19.6%,0.9%,-15.3%,2.0%
Cc1ccc(NC(=O)c2cc3ccccc3o2)cc1Cl,12.6µM*,7.0%,-32.4%,-0.3%
O=C1OCCN1C(=O)[C@H]1[C@H](c2ccc([N+](=O)[O-])cc2)C(c2cccc(Cl)c2)=NN1c1ccc(Br)cc1,?,-2.8%,-8.1%,-20.6%
O=C(CSc1nnc(-c2ccc(O)cc2)o1)c1ccc(Br)cc1,8.91µM*,/,i,-7.0%
Cc1ccc(NC(=O)CN2C(=O)CSc3ccc(S(=O)(=O)N4CCCC4)cc32)c(C)c1,-17.4%,/,-33.6%,9.7%
COc1ccc(C(=O)/C=C2/C(=O)Nc3ccccc32)c(OC)c1,?,-5.6%,-41.1%,10µM*
CCN(c1ccccc1)C(CNS(=O)(=O)c1ccccc1)c1ccccc1 (stereo unspecified),10µM*,/,-31.4%,-6.4%
COc1ccc(-c2nn(-c3ccccc3)cc2C2NC(=O)NC(C)=C2C(=O)OC(C)C)cc1Cl (stereo unspecified),-55.0%,-0.4%,-11.2%,-28.8%
Cc1ccccc1CNC(=O)c1cnc2sc(N3CCOCC3)nn2c1=O,6.5%,/,-23.5%,-0.3%
CC(C)CCNC(=O)C(c1ccco1)N(Cc1ccc(F)cc1)C(=O)c1snc(C(N)=O)c1N (stereo unspecified),3.55µM*,-3.3%,?,1.1%
O=C(c1ccc(Cl)cc1)c1c[nH]c(C(=O)NNc2ccccc2)c1,2µM*,1.7%,-30.8%,?
O=C(c1cccs1)N1CCN(C(=O)c2cn(-c3ccccc3)nc2-c2ccccc2)CC1,10µM*,-3.1%,i,-0.2%
Cc1ccc(C)c(NC(=O)C(Cc2ccccc2)n2cccc2)c1 (stereo unspecified),10µM*,/,i,-8.1%
